{"source": "PubChem BioAssay AID651958", "about": "(The Scripps Research Institute Molecular Screening Center, 2012)", "note": "Out of some 370,000 compounds screened, about 2,000 (0.54%) were called active. What follows is part of a selection rich in actives, with near analogues and random picks from the rest. A number with no mark means an inactive call. Cut-off read from the data, not from the text of the source: active = inhibition above about 30%; inactive = the rest.", "data": [{"tested_on": "Crimean-Congo hemorrhagic fever virus L polyprotein viral ovarian tumor (vOTU) protease domain", "test": "CCHFV vOTU protease inhibitors, primary screen, biochemical, Pep-AMC substrate, fluorescence (AID 651958); note: 0% = vehicle wells with enzyme and 100% = no enzyme wells", "conditions": "at 11.5 µM, hits give high values", "values": [{"compound": "CCn1nc(C)c(CN2CCN(Cc3ccc(OC)c(C)c3C)C(CCO)C2)c1C", "note": "(configuration not stated)", "inhibition": "-10.4%"}, {"compound": "Clc1ccc(C2=CSC3=Nc4cccc5cccc(c45)N23)cc1", "inhibition": "103% (active)"}, {"compound": "CCN(CC(=O)Nc1c(F)cccc1F)C(=O)c1ccc(-c2ccccc2)cc1", "inhibition": "-7.05%"}, {"compound": "Cc1ccc(S(=O)(=O)N(C)CC(=O)NCCc2c[nH]c3ccccc23)cc1", "inhibition": "1.27%"}, {"compound": "Cc1nc2c(C(=O)NCc3cccs3)cnn2c(C)c1Cc1ccc(F)cc1", "inhibition": "4.83%"}, {"compound": "CC1CCCN(S(=O)(=O)c2ccc(N(C(=O)c3cnccn3)C(C(=O)NC3CCCCC3)c3cccs3)cc2)C1", "note": "(configuration not stated)", "inhibition": "3.18%"}, {"compound": "O=C(COc1ccc(Cl)cc1)N1CCN(c2cccc(C(F)(F)F)c2)CC1", "inhibition": "32.4% (active)"}, {"compound": "CN1CCN(C(=O)C2=C[C@H](c3ccc4c(c3)OCO4)C[C@H](OCc3ccc(CO)cc3)O2)CC1", "inhibition": "-2.44%"}, {"compound": "Cc1nn(CCCC(=O)NCc2ccccc2Cl)c(=O)c2nccn12", "inhibition": "3.6%"}, {"compound": "COc1ccc2c(c1)[C@H]1[C@H](CO2)[C@H](c2ccccc2)[C@]2(C)C(=O)Nc3cc(F)c(F)cc3C(=O)N12", "inhibition": "0.66%"}, {"compound": "NS(=O)(=O)c1ccc(CCNC(=O)c2ccc(Cl)cc2[N+](=O)[O-])cc1", "inhibition": "2.43%"}, {"compound": "O=C(O)c1ccccc1/C=N/Nc1ccc(S(=O)(=O)Nc2ccc(Cl)cc2)cc1[N+](=O)[O-]", "inhibition": "31.2% (active)"}, {"compound": "CCOC(=O)c1ccc(Nc2cc3ccccc3c(=O)[nH]2)cc1", "inhibition": "94.2% (active)"}, {"compound": "CCCCNC(=O)C[C@@H]1C[C@@]2(C(=O)OC)CC(C)(C)CC=C2N(Cc2ccco2)C1=O", "inhibition": "4.7%"}, {"compound": "O=S(=O)(c1ccc(Sc2nnc3ccccn23)nc1)N1CCOCC1", "inhibition": "-14.3%"}, {"compound": "Cc1cn(C)c(=O)n(C)c1=O", "inhibition": "-10.2%"}, {"compound": "CC1CCCN(c2ccc(C(=O)NCCc3ccccc3)cn2)C1", "note": "(configuration not stated)", "inhibition": "-7.43%"}, {"compound": "Cc1ccc(NC(=O)c2ccc(S(=O)(=O)NCC3CCCO3)cc2)cc1C", "note": "(configuration not stated)", "inhibition": "-7.16%"}, {"compound": "CC1CCCCC12NC(=O)N(CC(=O)OCC(=O)NCc1ccc(F)cc1)C2=O", "note": "(configuration not stated)", "inhibition": "34.9% (active)"}, {"compound": "CCCS(=O)(=O)NC(=O)C1(C)CCCN(C(=O)c2cccs2)C1", "note": "(configuration not stated)", "inhibition": "4.76%"}, {"compound": "CCOCCc1c(O)[nH]c(=S)[nH]c1=O", "inhibition": "5.12%"}, {"compound": "NC1=CC(=O)C(=O)c2cccnc21", "inhibition": "104% (active)"}, {"compound": "COc1ccc(CN2C(=O)C(CC(=O)NCc3cccc4ccccc34)CC(C(=O)N3CCOCC3)=C2C)cc1", "note": "(configuration not stated)", "inhibition": "7.84%"}, {"compound": "Cc1cc(=O)[nH]c(SCC(=O)Nc2ccc(Cl)cc2C)n1", "inhibition": "-2.3%"}, {"compound": "CSCCC(NC(=O)COc1ccccc1)C(=O)N1CCN(c2cccc(C(F)(F)F)c2)CC1", "note": "(configuration not stated)", "inhibition": "13.9%"}, {"compound": "COc1cc(OC)cc(C(=O)NCCN2CCC3(CC2)C(=O)NCN3c2ccccc2)c1", "inhibition": "-10.2%"}, {"compound": "CC(=O)N1CCN(c2ccc(NCc3ccc(C(C)C)cc3)cc2)CC1", "inhibition": "34.2% (active)"}, {"compound": "O=C(COC(=O)/C=C/c1ccc(S(=O)(=O)N2CCCCCC2)cc1)NCc1ccccc1Cl", "inhibition": "-8.91%"}, {"compound": "COP(=O)(Sc1ccccc1)C(Cc1ccccc1)NC(=O)OCc1ccccc1", "note": "(configuration not stated)", "inhibition": "3.36%"}, {"compound": "Cc1oc2c(F)c(F)c(F)c(F)c2c1S(=O)(=O)Nc1cccc(C(F)(F)F)c1", "inhibition": "43.8% (active)"}, {"compound": "COC(=O)C1=C(c2cc3ccccc3s2)C[C@@H]2CC[C@H]1N2C(=O)NCCO", "inhibition": "-0.84%"}, {"compound": "CCCS(=O)(=O)NC(=O)C1(C)CCN(C(=O)c2sccc2C)C1", "note": "(configuration not stated)", "inhibition": "47.1% (active)"}, {"compound": "Cc1cc(NS(=O)(=O)c2ccccc2)no1", "inhibition": "-7.1%"}, {"compound": "CCC(C)(C(=O)NC1CCCC1)N(C(=O)CNC(C)=O)c1ccc(C)cc1", "note": "(configuration not stated)", "inhibition": "7.89%"}, {"compound": "COc1ccc(S(=O)(=O)/N=C2\\C=C(NS(=O)(=O)c3ccccc3)C(=O)c3ccccc32)cc1", "inhibition": "65% (active)"}, {"compound": "CC(C)[C@H](NC(=O)N1c2ccccc2NC(=O)[C@@H]1C(C)C)C(=O)N[C@H](C(=O)O)c1ccccc1", "inhibition": "-2.64%"}, {"compound": "COc1cccc(NC(=O)C(=O)c2cn(CC(=O)N3CCOCC3)c3ccccc23)c1", "inhibition": "40.2% (active)"}, {"compound": "COCc1[nH][nH]c(=O)c1C=Nc1ccc(F)cc1F", "inhibition": "4.69%"}, {"compound": "CCN(N=Nc1nonc1OC)c1nonc1OC", "inhibition": "-2.47%"}, {"compound": "COc1ccc(CN(Cc2ccco2)S(=O)(=O)c2ccc(S(=O)(=O)N3CCCC3)cc2)cc1", "inhibition": "-4.58%"}, {"compound": "COCCNC(=O)c1onc(CSc2cccc(C)c2)c1C(=O)O", "inhibition": "-0.14%"}, {"compound": "CC(C)NS(=O)(=O)c1ccc(NC(=O)C2CCCCC2)cc1", "inhibition": "-0.67%"}, {"compound": "CC(C(=O)N=Nc1c(O)n(C)c2ccc(Br)cc12)n1cnc2ccccc2c1=O", "note": "(configuration not stated)", "inhibition": "-4.46%"}, {"compound": "CCN(CC)c1ccc(NC(=O)CN2C(=O)NC3(CCc4ccccc43)C2=O)cc1", "note": "(configuration not stated)", "inhibition": "-2.95%"}, {"compound": "COC(=O)c1ccc(CN2C(=O)[C@]3(OCCC=C[C@H]3C)c3c(Br)cccc32)cc1", "inhibition": "10.2%"}, {"compound": "CCCCC(O)(CCCC)C(=O)NN(C(=O)CCl)c1ccccc1", "inhibition": "8.68%"}, {"compound": "O=C(Nc1ccc(F)cc1)C(=O)c1cn(CC(=O)N2CCOCC2)c2ccccc12", "inhibition": "-0.24%"}, {"compound": "Cc1nnc(NC(=O)Cn2c(=O)sc3ccccc32)s1", "inhibition": "-3.29%"}, {"compound": "Cc1cc(C(=O)N/N=C/c2ccc(O)c([N+](=O)[O-])c2)c(C)n1-c1ccc(F)cc1", "inhibition": "45.6% (active)"}, {"compound": "CSc1ncc(C(=O)Nc2ccc(C)cc2C)c(C)n1", "inhibition": "-3.39%"}, {"compound": "CCCc1ccc(OCC(O)CN2CCN(CCO)CC2)cc1", "note": "(configuration not stated)", "inhibition": "-10.8%"}, {"compound": "N[C@@H](Cc1ccccc1)C(=O)N1CCOCC1", "inhibition": "-2.24%"}, {"compound": "Cc1coc2c(O)cc3c(c12)OC1(N2CCCCC2)C(=O)NCCCC31", "note": "(configuration not stated)", "inhibition": "51.9% (active)"}, {"compound": "Cc1ccc(-n2c(SCC(=O)Nc3cccc4ccccc34)nnc2-c2ccco2)cc1", "inhibition": "7.16%"}, {"compound": "CCCc1ccc(C(=O)COC(=O)CN2C(=O)NC3(CCCCC3C)C2=O)cc1", "note": "(configuration not stated)", "inhibition": "16.5%"}, {"compound": "COC(=O)[C@]1(Cc2ccccc2)N[C@H](CN(C)S(=O)(=O)c2ccc(OC(F)(F)F)cc2)[C@@H]2C(=O)N(Cc3ccccc3)C(=O)[C@@H]21", "inhibition": "3.43%"}, {"compound": "O=C(N[C@@H]1C/C=C\\C[C@@H](CC(=O)N(CCO)Cc2ccccc2)C(=O)N[C@H](Cc2ccccc2)COC1=O)OCC1c2ccccc2-c2ccccc21", "inhibition": "0.7%"}, {"compound": "O=C(CCl)N(Cc1cccc([N+](=O)[O-])c1)c1cccc(Cl)c1", "inhibition": "0.95%"}, {"compound": "CC(C)Cn1c(N)c(C(=O)NCc2cccs2)c2nc3ccccc3nc21", "inhibition": "85.8% (active)"}, {"compound": "O=C(Cn1cnc2c(OCc3ccccc3)ncnc21)NCc1nc2ccccc2[nH]1", "inhibition": "-9.89%"}, {"compound": "Cc1ccc(C(C(=O)NC2CCCC2)N(Cc2ccco2)C(=O)CCC(=O)Nc2ccccn2)cc1", "note": "(configuration not stated)", "inhibition": "3.43%"}, {"compound": "Cc1ccnc(NS(=O)(=O)c2ccc(NC(=O)c3ccc(S(=O)(=O)N(C)C)cc3)cc2)n1", "inhibition": "-12.8%"}, {"compound": "CSCC(=O)N1CCCC(C(=O)c2cc(F)ccc2F)C1", "note": "(configuration not stated)", "inhibition": "-7.31%"}, {"compound": "Cc1ccc(C)c(NC(=O)c2cc(-c3cc(C)cc(C)c3O)n[nH]2)c1", "inhibition": "-1.49%"}, {"compound": "O=C1Cc2ccccc2Sc2ccc(Cl)cc21", "inhibition": "7.8%"}, {"compound": "O=[N+]([O-])c1ccc(NS(=O)(=O)c2ccccc2)c(Cl)c1", "inhibition": "12.9%"}, {"compound": "CN(C)N1C(N)=C(C#N)C(c2ccc(Br)cc2)C2=C1CCCC2=O", "note": "(configuration not stated)", "inhibition": "35.1% (active)"}, {"compound": "CNc1ccc(SC#N)cc1", "inhibition": "7.09%"}, {"compound": "COc1cc2c(cc1OC)C(c1cccc([N+](=O)[O-])c1)=NCC2", "inhibition": "10.7%"}, {"compound": "CCOC(=O)c1ccc(NC(=O)c2nc[nH]c2C(=O)N[C@@H](CCCCNC(=O)OC(C)(C)C)C(=O)OC(C)(C)C)cc1", "inhibition": "29.6% (active)"}, {"compound": "COC(=O)c1cc(C(=O)OCC(=O)Nc2cc(C)on2)cc([N+](=O)[O-])c1", "inhibition": "4.92%"}, {"compound": "Cn1c(CN2CCOCC2)nc2cc(NC(=O)c3ccc(Cl)cc3)ccc21", "inhibition": "-1.05%"}, {"compound": "COc1cccc(CNC(=O)COC(=O)CN2C(=O)NC3(CCCCC3C)C2=O)c1", "note": "(configuration not stated)", "inhibition": "-7.15%"}, {"compound": "CC(=O)Nc1ccc(SCC(=O)Nc2ccccc2Oc2ccccc2)cc1", "inhibition": "-1.09%"}, {"compound": "CC(C)c1ccc(OCC(=O)N2CCCN(C)CC2)cc1", "inhibition": "7.24%"}, {"compound": "O=C(NCCc1c[nH]c2ccc(Cl)cc12)c1ccc([N+](=O)[O-])cc1", "inhibition": "-0.42%"}, {"compound": "CCN(C[C@H]1N[C@@](CC)(C(=O)OC)[C@H]2C(=O)N(Cc3ccccc3)C(=O)[C@@H]12)S(=O)(=O)c1ccc(C(F)(F)F)cc1", "inhibition": "29.7% (active)"}, {"compound": "COc1ccc(C(=O)N2CCN(c3ccc(C(C)=O)cc3F)CC2)cc1S(=O)(=O)NC1CC1", "inhibition": "12.2%"}, {"compound": "Cc1ccc(-n2c(SCC(=O)Nc3cccc4ccccc34)nnc2-c2ccccn2)cc1", "inhibition": "-2.55%"}, {"compound": "COc1ccccc1C(=O)NCCC(=O)NN1C(=O)NC2(CCCCC2)C1=O", "inhibition": "-3.82%"}, {"compound": "Cc1ccc(S(=O)(=O)N(c2cccc(C)c2)C2CCS(=O)(=O)C2)cc1", "note": "(configuration not stated)", "inhibition": "4.15%"}, {"compound": "O=S(=O)(Cc1noc(-c2ccc(OC(F)(F)F)cc2)n1)c1ccc(F)cc1", "inhibition": "2.35%"}]}]}
